Source: PubChem BioAssay (National Center for Advancing Translational Sciences (NCATS))
Peg3 imprint: qHTS Assay for Compounds that Induce Erasure of Genomic Imprints | mouse ES Peg3-LacZ reporter, beta-gal luminescence, 40 h | Potency, µM (top dose mostly 60.7 µM), without a hit: at the highest dose activity change, positive = activation, most hits filed as activators | hit rate 0.02% among 110,000 | AID 1948, 2009
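Imprint erasure is scored as LacZ activity from the silenced maternal Peg3 allele in feeder-free female ES cells cultured 40 h with LIF. Luminescence is normalized to in-plate negative controls and fitted to the Hill equation.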
p53ts 32C tox: qHTS Screen for Compounds that Selectively Target Cancer Cells with p53 Mutations: Cytotoxicity of p53ts Cells at the Permissive Temperature; H1299-p53A138V at 32C, ATP luminescence viability, 24 h; Potency, µM (top dose mostly 46.1 µM), without a hit: at the highest dose activity change, negative = cytotoxicity, most hits filed as cytotoxic; hit rate 0.93% among 130,000; AID 924, 2007;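 further: 0% = DMSO and -100% = full killing by reference compound; nearly all actives have a fitted effect of over 55% in size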
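Cells: H1299 p53ts (A138V), 600/well, pre-incubated 16–30 h at 37C. Cpd up to 46 uM, 24 h, 32C. Readout: ATPlite luminescence, 20 min RT. Normalization: DMSO vs tamoxifen 100 uM. AC50 by Hill equation.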
p53ts 39C tox: qHTS Screen for Compounds that Selectively Target Cancer Cells with p53 Mutations: Cytotoxicity of p53ts Cells at the Nonpermissive Temperature; H1299-p53A138V viability at 39C, ATP luminescence, 24 h; Potency, µM (doses to about 46.1 µM), inactives show top-dose activity change, negative = cell killing, actives largely listed as cytotoxic; hit rate 1.5% among 130,000; further: on the % scale 0 is the no-effect control and ±100 the full control effect; nearly all actives have a fitted effect of over 55% in size
The depositor's hits bear a star; ? = inconclusive; nt = no result shown; [ ] = remark or other dose. Compounds with a hit are over-represented: about 1.8% of the library has one in this group of screens. The call rests on the fitted dose curve; in most records, active means well fitted curve in the direction sought with a large enough effect; inconclusive means small, poorly fitted or top-dose-only effect, or another doubt; inactive means no such curve, though single readings can be large; an effect the other way counts as inactive or inconclusive. Potency means the concentration at half of the fitted maximal effect.

SMILES	Peg3 imprint	p53ts 32C tox	p53ts 39C tox
COc1ccc(OC)c(CNC(=O)Cn2nc(C)c3nn(-c4ccc(Cl)cc4)c(C)c3c2=O)c1	6%[10.9 µM]	2%	-1%
CCC1(O)CC2CN(CCc3c([nH]c4ccccc34)[C@@](C(=O)OC)(c3cc4c(cc3OC)N(C=O)C3[C@]45CCN4CC=C[C@@](CC)([C@@H](OC(C)=O)[C@]3(O)C(=O)OC)[C@H]45)C2)C1 (stereo partly drawn)	-22%	nt	nt
COc1cccc(-n2c(=O)c3sc4ccccc4c3n(CC(=O)Nc3ccccc3OC)c2=O)c1	-8%[10.9 µM]	-12%	10µM*
Cc1nnc(SCC(=O)NCc2cccc(F)c2)c2nn(-c3ccccc3)c(C)c12	-7%[10.9 µM]	19%	5%
COc1ccc(C)cc1S(=O)(=O)Nc1cccc(-c2ccc(N3CCC(C)CC3)nn2)c1	-6%[10.9 µM]	-12%	?
Clc1cccc(-n2ncc3c(N4CCCCCC4)ncnc32)c1	-12%[10.9 µM]	?	13µM*
O=C(Nc1cccc(Br)c1)c1cc2ccccc2o1	-75%	?	?
CN1CCN(CCCNC(=O)c2cnn(-c3ccccc3)c2C2CCN(C(=O)OC(C)(C)C)CC2)CC1	-6%[10.9 µM]	-9%	-2%
CCNc1ncc2nc(-c3cc(F)cc(F)c3)c(=O)n(CCC#N)c2n1	-11%	5%	1%
O=C(Nc1ccc(C(=O)N2CCN(c3ccc(F)cc3)CC2)cc1)c1nsc2ccccc12	6%[10.9 µM]	16%	-15%
Cc1c(C(=O)O)cnc2cc(-c3ccc(Cl)cc3)nn12	-80%	10µM*	?
COc1cccc(OC)c1C(=O)Nc1ccc(S(=O)(=O)Nc2nccc(C)n2)cc1	-4%[10.9 µM]	1%	19%
Cn1c(/C(C#N)=C/c2ccccc2Br)nc2ccccc21	-14%[10.9 µM]	10µM*	?
CCOC(=O)Cc1c(C)nc2c(-c3ccccc3)c(C)nn2c1C	nt	8%	9%
O=C(Nc1ccc(CN2CCOCC2)cc1)c1cc2ccccn2n1	-88%	5µM*	6.3µM*
C[C@H](N)C1CCC(C(=O)Nc2ccncc2)CC1 (stereo partly drawn)	nt	31%	10%
Cc1ccc(NC(=O)Cn2c(=O)ccc3cc(S(=O)(=O)N4CCC(C)CC4)ccc32)cc1Cl	23%[10.9 µM]	5%	?
Clc1ccc(CSc2nc3ncccc3[nH]2)cc1	-28%[10.9 µM]	13µM*	10µM*
Cc1ccc(NC(=O)CSc2nc3n[nH]c(C)c3c(=N)n2-c2cccc(C)c2)cc1	-18%[10.9 µM]	3%	0%
Cn1c(=O)c2c(nc(NCc3ccccc3)n2Cc2ccccc2)n(C)c1=O	-21%[10.9 µM]	-13%	-4%
O=C(Nc1ccc(Cl)cc1)N1CCC(c2ccccc2)C1 (stereo not drawn)	-18%[10.9 µM]	?	13µM*
COc1ccccc1Nc1c2c(nc3ccc(NC(=O)c4cccc(F)c4)cc13)CCCC2	-38%[10.9 µM]	10µM*	5µM*
O=C(Nc1ccccc1F)c1nc(S(=O)(=O)Cc2ccccc2F)ncc1Cl	-36%[10.9 µM]	?	4µM*
Cc1ccc(-n2cc(-c3ccccc3)c3c(NC4CCCC4)ncnc32)cc1	-12%[10.9 µM]	18%	-28%
Cc1ccc2c(c1)C(=O)C(=O)N2Cc1ccc(OC(C)C)cc1	-26%[10.9 µM]	?	16µM*
SMILES	Peg3 imprint	p53ts 32C tox	p53ts 39C tox
COc1cccc(OCc2nc3ccccc3n2C)c1	-50%[10.9 µM]	?	20µM*
Cc1cc(C)cc(NC(=O)CSc2oc(-c3cccs3)nc2S(=O)(=O)c2ccc(Br)cc2)c1	8%[10.9 µM]	-6%	-2%
CCOC(=O)c1cccc(NS(=O)(=O)c2ccc3[nH]c4c(c3c2)CCCC4)c1	nt	-8%	nt
COc1cc(C(=O)Oc2c(Sc3ccc(C)cc3)c(C)nn2-c2ccccc2)cc(OC)c1OC	-5%[10.9 µM]	5%	-6%
CCCCNc1nc(SC)nc2nc[nH]c12	-6%[10.9 µM]	4%[9.22 µM]	-4%[9.22 µM]
O=C(NCc1ccc(Cl)cc1)C1CCCN(c2nc3ccccc3n3cccc23)C1 (stereo not drawn)	28%[10.9 µM]	-10%	?
CN(C)c1ccc(CN(Cc2ccco2)C(=O)c2ccc(F)cc2)cc1	-7%[10.9 µM]	10%	8%
COc1cccc(NC(=O)Nc2cc(-c3cn4cccnc4n3)ccc2C)c1	-3%[10.9 µM]	?	-21%
CCOc1ccc(-c2cccc(NS(=O)(=O)c3ccc(C)s3)c2)nn1	0%[10.9 µM]	-9%	-8%
CC(C)c1ccc2c(c1)CC[C@H]1[C@](C)(CN)CCC[C@]21C	-74%	?	16µM*
NC[C@@H]1O[C@H](C23CC4CC(CC(C4)C2)C3)Cc2c1ccc(O)c2O	-31%	?	20µM*
Cn1c(NC(=O)c2cc(-c3ccc4c(c3)OCO4)nc3ccccc23)cc(=O)n(C)c1=O	-10%	16µM*	13µM*
Cc1cccc(OCC(=O)Nc2ccc3c(c2)OCCO3)c1	-7%	10µM*	?
C#CCN1C(C)=C(C(=O)OC)[C@@H](c2cccc([N+](=O)[O-])c2)C(C(=O)OCC)=C1C	nt	6%	18%
Cc1cc(C)cc(NS(=O)(=O)c2ccc3[nH]cc(C(=O)NCc4ccco4)c(=O)c3c2)c1	-26%	?	2µM*
Cc1ccc(CNC(=O)CN2C(=O)CSc3ccc(S(=O)(=O)N4CCCC4)cc32)cc1	?	-7%	-19%
COc1ccc(/C=C/C(=O)Nc2ccc3nc4c(c(Nc5ccccc5OC)c3c2)CCCC4)cc1	-35%[10.9 µM]	-8%	-7%
Cc1ccc(C)c(NC(=O)c2nnn(Cc3ccc(F)cc3Cl)c2N)c1	-6%[10.9 µM]	-12%	-24%
Cc1cccc(-c2nc(SCc3cc(=O)c4c(C)cc(C)cc4[nH]3)n[nH]2)c1	13%[10.9 µM]	?	20µM*
COc1cccc(C(=O)COC(=O)C(C)N2C(=O)c3ccccc3C2=O)c1 (stereo not drawn)	3%	-3%	11%
CC(C)Nc1ccc(-c2nc(-c3ccccn3)no2)cc1[N+](=O)[O-]	-16%[10.9 µM]	-9%	-3%
CC(=O)Nc1ccc(NC(=O)CCc2c(C)nc3c(c(C)nn3-c3ccccc3)c2C)cc1	-6%[10.9 µM]	-3%	-11%
Cc1ccc(SCC(=O)Nc2ccc3oc(-c4cccc(C)c4)nc3c2)cc1	-13%[10.9 µM]	-14%	-11%
Cc1oc(-c2ccc(Cl)cc2)nc1CSc1nc2ncccc2[nH]1	nt	9%	nt
